Consider 91 compounds from PubChem BioAssay AID1259415 (National Center for Advancing Translational Sciences (NCATS), 2018).

About 18,000 (4.4%) of roughly 410,000 compounds were called active. Another 7% or so got no clear call; they are omitted. For the sample, actives were picked, then their nearest neighbours and some compounds at random. A number with no mark means an inactive call. Cut-off read from the data, not from the text of the source: active = activity change below about -60%; inconclusive = no clear call, values can overlap the other calls; inactive = above about -39%.
% is set by controls: 0 for no effect and ±100 for the full control effect.

This test is described as follows: qHTS Assay for inhibitors of the human cytomegalovirus (HCMV). The following applies: HFF cells, HCMV-luciferase reporter, 72 h; at 57.5 µM; hits give low values. The method in brief: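 Human foreskin fibroblasts infected with luciferase-reporter HCMV at MOI 1 PFU/cell, compounds at two doses. Luciferase measured 72 h post infection; normalized to buffer-only basal and Salinomycin (10uM) controls.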
As to `CCOC(=O)c1c(C)[nH]c(C)c1C(=O)COC(=O)/C=C/c1cccc([N+](=O)[O-])c1`, the activity change, negative = inhibition was -7.36%.

In the case of `O=C1Nc2cc(C(=O)N3CCC(N4CCCCC4)CC3)ccc2S/C1=C\c1ccccc1`, the activity change, negative = inhibition was -88% (active).

Regarding `Cc1cc(NC(=O)C2CCC(CNS(=O)(=O)c3ccc(Br)s3)CC2)ccc1Br` (stereo unspecified), the activity change, negative = inhibition is -4.58%.

Consider `CCOC(=O)C(=Cc1ccccc1OC)C(=O)OCC`, for which the activity change, negative = inhibition was -65.2% (active).

Regarding `Cc1ccc(C)c(S(=O)(=O)N2CCN(c3ncnc4sccc34)CC2)c1`, the activity change, negative = inhibition was -96.6% (active).

On to `O=C(CSCc1cnn(-c2ccccc2)c1-n1cccc1)NCc1ccc(Cl)cc1`, for which the activity change, negative = inhibition was -3.89%.

In the case of `COc1ccc(C(=O)NC2CCCc3c2cnn3-c2cccc(C)c2C)c(OC)n1` (stereo unspecified), the activity change, negative = inhibition is -87% (active).

In the case of `O=C(NC1CC(=O)N(c2ccc(F)cc2)C1)C1CCCCC1` (stereo unspecified), the activity change, negative = inhibition was 31.9%.

As for `O=C(NCc1ccncc1)c1ccc(NS(=O)(=O)c2cccc([N+](=O)[O-])c2)cc1`, the activity change, negative = inhibition is -29%.

As for `CCOc1ccc(C(=O)Nc2ccc3nc4c(c(Nc5ccccc5OC)c3c2)CCCC4)cc1`, the activity change, negative = inhibition is -83.9% (active).

With `Cc1cccc(-n2ccnc2SCC(=O)Nc2cccc3ccccc23)c1C`, the activity change, negative = inhibition was -0.357%.

Take `O=C(CN1CCN(S(=O)(=O)c2ccc3ccccc3c2)CC1)NC(=O)NC1CCCCC1`: the activity change, negative = inhibition was -4.61%.

For `O=C(c1cccc(Br)c1)N1CCN(Cc2cc(=O)n3nc(-c4ccccc4)sc3n2)CC1`, the activity change, negative = inhibition was -19.8%.

As to `Cc1ccccc1NC(=O)Cn1cc(C(=O)c2cccs2)c2ccccc21`, the activity change, negative = inhibition is -22.9%.

Turning to `O=C(NC(=O)N1CCSCC1)c1c(Cl)cccc1Cl`, the activity change, negative = inhibition is 7.68%.

For `CCOc1ccccc1C(=O)NCC(c1ccc(N(C)C)cc1)N1CCCC1` (stereo unspecified), the activity change, negative = inhibition was -6.83%.

As to `CCOc1ccccc1NC(=O)Cn1nnc(C(=O)Nc2ccc(C)c(C)c2)c1N`, the activity change, negative = inhibition was -18.4%.

Consider `COc1cccc(CNc2ncc(-c3ccccc3)n2C)c1`, for which the activity change, negative = inhibition is 34.7%.

For `O=c1cc2nc(-c3ccccc3)nc(SCCOc3ccc(Cl)cc3)n2[nH]1`, the activity change, negative = inhibition was 5.21%.

In the case of `Cn1c(=O)c2c(SCC(=O)N3CCOCC3)nc(C3CC3)nc2n(C)c1=O`, the activity change, negative = inhibition is -3.56%.

For `Cc1ccc(Cl)cc1N1CCN(C(=O)C2CCC(CNS(=O)(=O)c3cccs3)CC2)CC1` (stereo unspecified), the activity change, negative = inhibition was -25.7%.

`COc1ccc(NC(=O)CCNC(=O)Cn2ccc3ccccc3c2=O)c(OC)c1`: the activity change, negative = inhibition is -21.8%.

Consider `O=C(NCc1ccc(Cl)cc1)C1CCN(S(=O)(=O)c2cccs2)CC1`, for which the activity change, negative = inhibition is -33.3%.

For `COc1ccccc1C(=O)OCC(=O)NCCNC(=O)COC(=O)c1ccccc1OC`, the activity change, negative = inhibition was -25.9%.

On to `COc1ccccc1N(C)S(=O)(=O)c1ccc(Cl)c(C(=O)N2CCC(C(N)=O)CC2)c1`, for which the activity change, negative = inhibition is -15.9%.

With `Cc1ccnc(SCC(=O)Nc2cccc(S(=O)(=O)N3CCOCC3)c2)n1`, the activity change, negative = inhibition is -25.4%.

On to `O=C(NCc1ccccc1CN1CCCC1)c1cccc(S(=O)(=O)Nc2ccc(F)cc2)c1`, for which the activity change, negative = inhibition was 56.8%.

Regarding `CCOC(=O)c1nnn(-c2nonc2-n2cccc2)c1CN1CCOCC1`, the activity change, negative = inhibition was -19.5%.

Regarding `COC(=O)c1ccccc1NC(=O)c1ccc(COc2ccccc2Cl)o1`, the activity change, negative = inhibition was 14.7%.

Turning to `O=C(NCc1ccco1)/C(=C/c1cccc([N+](=O)[O-])c1)NC(=O)c1ccco1`, the activity change, negative = inhibition is 20.5%.

`CC1CCC2(CC1)N=C(c1ccccc1)C(=O)N2CC(=O)Nc1ccc(F)c(Cl)c1` (stereo unspecified): the activity change, negative = inhibition was -96% (active).

Turning to `Cc1cccc(-n2c(C)cc(/C=N\NC(=O)c3cccs3)c2C)c1`, the activity change, negative = inhibition is -61.8% (active).

For `Cc1ccc(C(C)(C)C)c(OCCCCN2CCCC2)c1`, the activity change, negative = inhibition was -65.6% (active).

As to `Cc1ccc(NC2=C(c3ccc(C(F)(F)F)cc3)C(=O)c3ccccc32)cc1F`, the activity change, negative = inhibition was -26.8%.

With `CCC(=O)N1N=C(c2ccc(OC)cc2)CC1c1cn(-c2ccccc2)nc1-c1cccs1` (stereo unspecified), the activity change, negative = inhibition was -16.7%.

With `Cc1ccc(F)cc1NC(=O)CCSc1nc(-c2ccco2)cc(C(F)(F)F)n1`, the activity change, negative = inhibition was -17%.

On to `O=c1cc(-c2ccccc2)[nH]c2cc(F)ccc12`, for which the activity change, negative = inhibition was -67.4% (active).

Turning to `CCOc1ccc(S(=O)(=O)c2cn(Cc3ccccc3)c3ccc(OCC)cc3c2=O)cc1`, the activity change, negative = inhibition is -13.1%.

In the case of `CCOc1cc(C(C(=O)NCC2CCCO2)N(C(=O)Cn2nnc3ccccc32)c2cccc(OC)c2)ccc1O` (stereo unspecified), the activity change, negative = inhibition was -8.64%.

As to `COC(=O)c1c(C)oc2ccc(N(C(=O)Oc3ccccc3)S(=O)(=O)c3ccccc3)cc12`, the activity change, negative = inhibition is -63.7% (active).

For the compound `CC(C)CNc1cccc2c1S(=O)(=O)N[C@H](CC(C)C)CO2`, the activity change, negative = inhibition was -24.9%.

Consider `CNC(=S)N/N=C/c1ccc(N2CCOCC2)s1`, for which the activity change, negative = inhibition was 26.5%.

With `C/C(=N/NC(=O)CC(=O)N/N=C(\C)c1ccc([N+](=O)[O-])cc1)c1ccc([N+](=O)[O-])cc1`, the activity change, negative = inhibition is -9.56%.

In the case of `c1ccc2c(-c3nn4nnnc4c4ccccc34)cccc2c1`, the activity change, negative = inhibition was 49.8%.

For the compound `Cc1nn(Cc2ccccc2)c(C)c1NS(=O)(=O)c1ccccc1`, the activity change, negative = inhibition is 18.1%.

`CC(=O)N1c2ccc(S(=O)(=O)N3CCCC(C(=O)Nc4cccc(Cl)c4)C3)cc2CC1C` (stereo unspecified): the activity change, negative = inhibition was -62.5% (active).

Turning to `CCC(=O)N1CCc2cc(Br)cc(S(=O)(=O)Nc3ccc(C)cc3C)c21`, the activity change, negative = inhibition was -2.54%.

Consider `O=C(CCl)N(Cc1cccc([N+](=O)[O-])c1)c1cccc(Cl)c1`, for which the activity change, negative = inhibition was -99.6% (active).

Regarding `C/C(Cc1ccccc1)=N\NC(=O)CNC(=O)c1ccccc1Cl`, the activity change, negative = inhibition is 22.5%.

As for `CC(CNC(=O)c1nnc(Cc2cccc(F)c2)o1)c1ccccc1` (stereo unspecified), the activity change, negative = inhibition is -15.6%.

Take `CN(CC(=O)Nc1ccc(C(N)=O)cc1)S(=O)(=O)c1ccc2c(c1)OCCO2`: the activity change, negative = inhibition was 21.6%.

On to `CCc1nn(CCCC(=O)NCc2ccccc2OC)c(=O)c2cc3occc3n12`, for which the activity change, negative = inhibition is 0.686%.

As for `COc1ccc(S(=O)(=O)Nc2cc3c(C(=O)OC(C)C)c(C)oc3c3ccccc23)cc1`, the activity change, negative = inhibition was 4.89%.

As to `COc1cc(NC(=O)Nc2ccc(C)cc2)cc([N+](=O)[O-])c1`, the activity change, negative = inhibition was -63.5% (active).

On to `Nc1ncc(S(=O)(=O)Nc2ccc(OC(F)(F)F)cc2)cn1`, for which the activity change, negative = inhibition is 4.7%.

As for `CC(=O)CC[C@@H](C)O[C@@H]1OC(C)[C@H](O)CC1O` (stereo partly specified), the activity change, negative = inhibition is -66.6% (active).

For the compound `COn1c(-c2ccc(Cl)cc2Cl)nc2ncccc21`, the activity change, negative = inhibition is -63.6% (active).

With `N#Cc1ccc(-c2cccs2)nc1SCc1ccc(Br)cc1`, the activity change, negative = inhibition is 5.81%.

For `COc1ccc(-c2nnc(SC(=O)N3c4ccccc4Sc4ccccc43)o2)cc1`, the activity change, negative = inhibition is 10.6%.

`Cc1ccc(C(=O)NNC(=O)c2ccncc2)cc1S(=O)(=O)N1CCCCC1`: the activity change, negative = inhibition is -15.8%.

Turning to `COc1ccc2c(c1)[C@]13CCCCC1C(C2)N(C)CC3` (stereo partly specified), the activity change, negative = inhibition was -2.65%.

In the case of `COc1ccc(S(=O)(=O)N2C[C@H]3CON(C)[C@H]3C[C@H]2c2cccc(Br)c2)cc1`, the activity change, negative = inhibition was -8.56%.

Turning to `CCN(CC(=O)NC(=O)NCc1ccccc1)Cc1nc2ccccc2c(=O)[nH]1`, the activity change, negative = inhibition was 5.98%.

Regarding `CCN(CC)S(=O)(=O)c1ccc(C(=O)N2CCN(C3=NS(=O)(=O)c4ccccc43)CC2)cc1`, the activity change, negative = inhibition is -15.4%.

For the compound `COc1ccc(Cn2c(-c3ccc(Cl)cc3)c[n+]3ccccc23)cc1`, the activity change, negative = inhibition was -95.3% (active).

As to `CN(C)S(=O)(=O)c1cccc(NC(=O)COC(=O)C2(c3ccccc3F)CCCC2)c1`, the activity change, negative = inhibition was -26.2%.

In the case of `COC(=O)c1[nH]c2cccc(C)c2c1NC(=O)CN1CCCc2ccccc21`, the activity change, negative = inhibition is 52.8%.

With `O=C(OCc1nnc(-c2ccccc2)o1)c1cc(=O)[nH]c2ccccc12`, the activity change, negative = inhibition is -98.7% (active).

Consider `COc1ccc(C(=O)NCC(c2ccco2)N2CCc3ccccc32)cc1OC` (stereo unspecified), for which the activity change, negative = inhibition is -5.62%.

With `Cc1cccc(-n2nc3c(c2NC(=O)c2ccc(Br)o2)CSC3)c1C`, the activity change, negative = inhibition was 14.4%.

`CCc1nc2c(OCCOc3ccccc3)cccn2c1N(C)C(=O)c1ccccc1F`: the activity change, negative = inhibition was -30.7%.

As for `COC(=O)CCCCCN1C(=O)NC(c2ccc(-c3ccccc3)cc2)C(C(=O)OCc2ccccc2)=C1C` (stereo unspecified), the activity change, negative = inhibition was 19.6%.

Consider `Cc1ccccc1-c1nc2scc(CCNC(=O)C(=O)Nc3ccc(F)cc3F)n2n1`, for which the activity change, negative = inhibition is 2.08%.

Regarding `Cc1cccc(N2CCN(c3ccc(C(=O)O)cc3NC(=O)c3ccccc3F)CC2C)c1` (stereo unspecified), the activity change, negative = inhibition is -4.85%.

Turning to `CC(C)c1nnc(NC(=O)COC(=O)/C=C/c2ccc([N+](=O)[O-])cc2)s1`, the activity change, negative = inhibition was 28.8%.

On to `CC(C)(C)C(=O)CSc1ccc(S(=O)(=O)N2CCCC2)cn1`, for which the activity change, negative = inhibition was 0%.

Consider `Cc1ccc(Cn2cc(CCC(=O)NCc3ccc(OC(C)C)cc3)c3ccccc32)cc1`, for which the activity change, negative = inhibition was 4.19%.

For the compound `Cc1[nH]n(-c2ccccc2)c(=O)c1/C=N/NC(=O)c1ccoc1C`, the activity change, negative = inhibition is -99.7% (active).

Regarding `NCCCCCC(=O)N/N=C/c1ccc2nccnc2c1`, the activity change, negative = inhibition was -14.8%.

Regarding `CCOC(=O)c1c(CN2CCOCC2)n(-c2ccccc2)c2ccc(O)cc12`, the activity change, negative = inhibition is -73% (active).

On to `COc1cc(C(=O)NNC(=O)c2ccc(S(=O)(=O)N3CCCCC3)cc2)cc(OC)c1OC`, for which the activity change, negative = inhibition is 41.5%.

For `Cc1ccc(OCC(=O)OCc2cc(=O)n3nc(C4CC4)sc3n2)cc1C`, the activity change, negative = inhibition is -1.4%.

Turning to `Cc1ccc(C)c(Oc2c(C(F)(F)F)oc3c(CN4CCN(C)CC4)c(O)ccc3c2=O)c1`, the activity change, negative = inhibition was -2.3%.

Consider `CCCN(CC(=O)Nc1ccccc1C)C(=O)c1ccc(OCC(=O)N2CCOCC2)c(OCC)c1`, for which the activity change, negative = inhibition was 0.271%.

Take `COc1ccc(Cn2ccn(Cc3cccc(OC)c3)c(=O)c2=O)cc1`: the activity change, negative = inhibition was 6.59%.

For `CC(=O)Nc1c2c(nn1-c1ccc(C)cc1C)CS(=O)C2` (stereo unspecified), the activity change, negative = inhibition was 0%.

As to `CC(=O)c1nn(-c2ccc(OC(F)(F)F)cc2)nc1Nc1ccccc1`, the activity change, negative = inhibition is -19.8%.

As for `Cc1ccsc1/C=N/NC(=O)Cc1cc(=O)[nH][nH]1`, the activity change, negative = inhibition is 80.6%.

Regarding `CN(CC(=O)O)S(=O)(=O)c1ccc2oc3ccccc3c2c1`, the activity change, negative = inhibition was -8.55%.

Take `CCSc1ccccc1C(=O)NCc1ccc(OC)cc1`: the activity change, negative = inhibition was -19.4%.

For the compound `Cc1ccc(SCC(=O)Nc2ccc3oc(-c4ccccc4F)nc3c2)cc1`, the activity change, negative = inhibition is 68.8%.
